From PubChem BioAssay come the findings set out here.

Assay [1] in a line: E. coli DRC41 culture turbidity changes, primary screen, E. coli filamentation inducer project, strain DRC41, OD650, 48 h (AID 1152).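 Also: E. coli MC1000 strain DRC41 lacking acrAB efflux pump and sulA.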 The settings on record: E. coli DRC41 (acrAB sulA), higher = more signal, called active from +8 up or from −8 down.
Assay [2] can be described thus: small-molecule binders of probe aLefty1, primary screen, biochemical, small-molecule microarray, 635/667 nm fluorescence (AID 1153).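 Also: score merges spot fluorescence with signal-to-noise ratio from the scanned slide images.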 The note with it: higher = more signal.
Assay [3] can be described thus: PSAC antagonists in infected red cells, primary screen, cell-based, P. falciparum Indochina, OD700, 1 h (AID 1154). The note with it: P. falciparum Indochina infected RBC osmotic lysis, higher = more signal, called active from +8 up or from −8 down.
Assay [4] in a line: PSAC antagonists in infected red cells, primary screen, cell-based, P. falciparum Indochina, OD700, 2 h (AID 1155).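 Also: lysis reports solute entry through the parasite surface anion channel PSAC; channel blockers reduce lysis of infected cells.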 The settings on record: P. falciparum Indochina infected erythrocytes, osmotic lysis OD700; higher = more signal, called active from +8 up or from −8 down.
Assay [5] can be described thus: osmotic lysis modulators in infected erythrocytes, primary screen, PSAC antagonist project, cell-based, P. falciparum Indochina, OD700, 3 h (AID 1156). The note with it: higher = more signal, called active from +8 up or from −8 down.
A short description of assay [6]: PSAC antagonists in infected red cells, primary screen, cell-based, P. falciparum Indochina, OD700, 18 h (AID 1157). The note with it: P. falciparum Indochina infected erythrocytes, osmotic lysis OD700, 18 h; higher = more signal, called active from +8 up or from −8 down.
Assay [7] can be described thus: modulators of S6 phosphorylation in cells, primary screen, cell-based, A549, cytoblot, luminescence, serum-stimulated (AID 1158).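 Also: serum-stimulated A549 lung adenocarcinoma cells; signal is phosphorylated S6 detected by cytoblot immunostaining with HRP secondary.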 The settings on record: A549 phospho-S6 cytoblot, 5 h, higher = more signal.
The target of assay [8] is NADPH oxidase 2 (Homo sapiens) (UniProt P04839). Briefly: NOX2-dependent H2O2 signal modulators, primary screen, NOX inhibitor project, cell-based, HEK293-NOX2, PMA-stimulated, Amplex Red fluorescence (AID 1159). Also: test concentration not given here. The settings on record: 45 min, higher = more signal, called active from +8 up or from −8 down.
Sequence of NADPH oxidase 2 (Homo sapiens) (P04839 whole entry, looked up): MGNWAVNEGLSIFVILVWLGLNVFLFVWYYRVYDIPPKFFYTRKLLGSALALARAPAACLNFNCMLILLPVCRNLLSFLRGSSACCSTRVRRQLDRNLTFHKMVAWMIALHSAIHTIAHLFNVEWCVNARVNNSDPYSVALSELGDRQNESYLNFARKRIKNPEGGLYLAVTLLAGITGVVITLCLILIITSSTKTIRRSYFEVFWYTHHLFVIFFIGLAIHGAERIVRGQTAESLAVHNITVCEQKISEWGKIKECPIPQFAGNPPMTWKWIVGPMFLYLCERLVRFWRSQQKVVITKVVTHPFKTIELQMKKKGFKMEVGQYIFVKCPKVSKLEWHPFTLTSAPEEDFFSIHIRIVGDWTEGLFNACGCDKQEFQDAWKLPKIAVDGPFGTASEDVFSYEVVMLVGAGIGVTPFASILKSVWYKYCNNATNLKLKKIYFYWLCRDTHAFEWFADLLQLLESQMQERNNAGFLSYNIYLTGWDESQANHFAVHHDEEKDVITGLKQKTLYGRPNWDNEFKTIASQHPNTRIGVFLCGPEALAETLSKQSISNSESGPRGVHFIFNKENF
The target of assay [9] is NADPH oxidase 4 (Homo sapiens) (UniProt Q9NPH5). Briefly: NOX4-dependent H2O2 signal modulators, primary screen, NOX inhibitor project, cell-based, HEK293-NOX4, tetracycline-induced, Amplex Red fluorescence (AID 1160). The note with it: 45 min, higher = more signal, called active from +8 up or from −8 down.
Sequence of NADPH oxidase 4 (Homo sapiens) (Q9NPH5 whole entry, looked up): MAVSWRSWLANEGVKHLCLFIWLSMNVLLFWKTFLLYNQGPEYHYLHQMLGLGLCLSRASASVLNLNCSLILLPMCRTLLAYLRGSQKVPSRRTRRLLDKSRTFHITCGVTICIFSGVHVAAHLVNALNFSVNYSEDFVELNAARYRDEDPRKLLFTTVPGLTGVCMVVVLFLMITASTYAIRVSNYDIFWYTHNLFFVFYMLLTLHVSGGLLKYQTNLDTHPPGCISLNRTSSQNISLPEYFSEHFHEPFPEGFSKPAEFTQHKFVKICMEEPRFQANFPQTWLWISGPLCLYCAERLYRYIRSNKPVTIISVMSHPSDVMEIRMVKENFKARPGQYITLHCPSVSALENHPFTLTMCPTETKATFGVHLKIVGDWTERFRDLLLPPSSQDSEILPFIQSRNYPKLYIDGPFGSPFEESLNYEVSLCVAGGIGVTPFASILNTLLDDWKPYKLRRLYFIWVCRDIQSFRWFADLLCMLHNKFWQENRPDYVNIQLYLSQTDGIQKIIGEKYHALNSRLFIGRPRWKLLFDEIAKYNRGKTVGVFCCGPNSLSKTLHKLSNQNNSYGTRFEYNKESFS
In assay [10] the target is NADPH oxidase 5 (Homo sapiens) (UniProt Q96PH1). Description: NOX5-dependent H2O2 signal modulators, primary screen, NOX inhibitor project, cell-based, HEK293-NOX5, Amplex Red fluorescence (AID 1161). The note with it: HEK293-NOX5, ionomycin, 45 min, higher = more signal.
Sequence of NADPH oxidase 5 (Homo sapiens) (Q96PH1 whole entry, looked up): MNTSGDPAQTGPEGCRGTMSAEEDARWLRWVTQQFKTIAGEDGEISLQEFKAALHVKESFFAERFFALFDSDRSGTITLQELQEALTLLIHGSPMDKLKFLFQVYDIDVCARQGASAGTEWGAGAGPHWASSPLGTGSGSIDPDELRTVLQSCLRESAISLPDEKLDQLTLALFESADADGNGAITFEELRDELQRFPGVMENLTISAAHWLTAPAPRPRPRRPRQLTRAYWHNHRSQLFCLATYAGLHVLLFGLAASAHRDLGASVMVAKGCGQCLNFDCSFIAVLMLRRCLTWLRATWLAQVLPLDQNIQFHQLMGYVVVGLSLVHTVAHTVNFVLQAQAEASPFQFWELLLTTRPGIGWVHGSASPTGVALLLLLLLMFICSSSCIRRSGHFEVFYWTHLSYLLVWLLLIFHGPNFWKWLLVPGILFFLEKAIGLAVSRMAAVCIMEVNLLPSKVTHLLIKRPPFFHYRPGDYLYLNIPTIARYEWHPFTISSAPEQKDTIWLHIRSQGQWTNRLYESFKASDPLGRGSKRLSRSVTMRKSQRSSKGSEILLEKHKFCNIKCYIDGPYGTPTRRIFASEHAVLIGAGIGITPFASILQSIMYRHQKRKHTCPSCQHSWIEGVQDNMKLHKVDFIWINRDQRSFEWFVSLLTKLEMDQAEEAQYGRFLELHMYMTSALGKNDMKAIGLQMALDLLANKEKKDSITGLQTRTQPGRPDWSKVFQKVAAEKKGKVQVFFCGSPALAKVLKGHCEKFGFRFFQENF

Calls of active or inactive are those of the source.

As for `C=CC[C@@]1(C(=O)NCC(O)CO)N=C(c2ccc(OCCCO)cc2)O[C@@H]1c1ccccc1CN=[N+]=[N-]` (stereo not given in full), the z-score in [1] is 1.39 (inactive); in assay [3], 24.9 (active); in assay [4] it was 9.51 (active); in [5] it was 1.99 (inactive); in [6] it was 1.25 (inactive); in assay [7], 0.281. For the same molecule, the z-score was -0.424 (inactive) in assay [8], 0.495 (inactive) in assay [9] and -0.927 in assay [10]. Further, the composite z-score in [2] amounted to 0.129.

For the molecule `COc1cccc([C@H]2N[C@H](C(=O)O)CC[C@@H]2C)c1`, the z-score is 0.669 (inactive) in [1]; 1.09 (inactive) in assay [3]; 0.0208 (inactive) in assay [4]; 0.269 (inactive) in assay [5]; -1.06 (inactive) in assay [6]; 3.05 in assay [7]. The z-score is 0.0263 (inactive) in assay [8], -0.557 (inactive) in assay [9] and 0.125 in [10]. In assay [2], this molecule registered a composite z-score of -0.23.

As to `CC(C)[Si]1(C(C)C)OCc2cc(C3CC3)nc(-c3ccccc3)c21`, the z-score in assay [1] was 2.37 (inactive); in assay [3], 2.84 (inactive); in [4], 0.201 (inactive); in [5], 0.531 (inactive); in [6], -0.15 (inactive); in assay [7], 1.34. Also, the z-score in [8] was 1.86 (inactive); in assay [9] it was 1.06 (inactive); in [10] it was -1.28. The composite z-score in assay [2] is -0.0573.

On to `Cc1ccc(S[C@]2(C(=O)O)CC(=O)N(Cc3cc(C(F)(F)F)cc(C(F)(F)F)c3)[C@@H]2c2ccc(CO)cc2I)cc1`, for which the z-score is 0.367 (inactive) in assay [1]; 5.86 (inactive) in assay [3]; 0.877 (inactive) in assay [4]; 1.03 (inactive) in assay [5]; 0.522 (inactive) in [6]; 0.243 in [7]. The figures for the z-score in [8], in assay [9] and in assay [10] were 1.75 (inactive), -2.5 (inactive) and 0.547, respectively. Besides, the composite z-score in assay [2] came to 0.26.

As for `COc1ccc([Si](C)(C)[C@@H]2[C@@H](CC(=O)N(CCO)Cc3ccccc3)O[C@]3(C(=O)N(Cc4cccc(N5CCC5=O)c4)c4ccccc43)[C@H]2C)cc1`, the z-score is 0.557 (inactive) in [1]; 3.67 (inactive) in [3]; 1.49 (inactive) in [4]; 0.0319 (inactive) in [5]; 1.19 (inactive) in assay [6]; 1.61 in assay [7]. The z-score in assay [8] was 1.34 (inactive); in [9], 1.48 (inactive); in [10], 3.23. In addition, the composite z-score in assay [2] is 0.122.

Regarding `CCCCO[C@H]1C[C@H]2C(Br)=C[C@@]1(CO)C(=O)[C@]21CO1`, the z-score was 2.71 (inactive) in assay [1]; -0.789 (inactive) in assay [3]; -1 (inactive) in assay [4]; -0.269 (inactive) in assay [5]; -2.44 (inactive) in assay [6]; 1.69 in [7]. For the same molecule, the z-score is -0.446 (inactive) in assay [8], 0.493 (inactive) in assay [9] and 0.178 in assay [10]. The composite z-score in assay [2] is -0.198.

In the case of `COc1ccc([Si](C)(C)[C@@H]2[C@@H](CCO)O[C@]3(C(=O)N(Cc4ccc(NC(=O)[C@H](C)O)cc4)c4ccccc43)[C@H]2C)cc1`, the z-score is 1.12 (inactive) in assay [1]; 31.4 (active) in [3]; 27.1 (active) in [4]; 1.58 (inactive) in [5]; 2.46 (inactive) in assay [6]; 0.597 in assay [7]. The values for the z-score in [8], in assay [9] and in assay [10] were 0.535 (inactive), 1.26 (inactive) and 0.648, respectively. Besides, the composite z-score in assay [2] amounted to 0.0378.

On to `O=C(NCc1ccccc1)[C@@]1(Cc2ccccc2)COC(c2ccc(OCCCO)cc2)=N1`, for which the z-score in [1] is -0.65 (inactive); in [3] it was 29.5 (active); in assay [4], 21.2 (active); in assay [5], 3.61 (inactive); in assay [6], 3.89 (inactive); in assay [7], 0.366. Moreover, the z-score in [8] was -3.55 (inactive); in [9], -0.556 (inactive); in [10], -2.81. In [2], the composite z-score turned out to be 0.205.

Regarding `CN(C)CCCC[C@@H]1NC(=O)[C@@H]2C[C@H](C(=O)NCCCCCNC(=O)CS)[C@H](c3ccc(O)cc3)N2C1=O`, the z-score was 1.04 (inactive) in [1]; 1.06 (inactive) in [3]; -1.21 (inactive) in assay [4]; -3.46 (inactive) in [5]; -2.25 (inactive) in [6]; 0.209 in assay [7]. The z-score is 0.109 (inactive) in assay [8], 0.501 (inactive) in assay [9] and 0.398 in assay [10]. In [2], this molecule yielded a composite z-score of -0.227.

Take `COc1ccc([Si](C)(C)[C@@H]2[C@@H](CCO)O[C@]3(C(=O)N(Cc4ccccc4)c4ccccc43)[C@H]2C)cc1`: the z-score is 1.25 (inactive) in [1]; 1.13 (inactive) in [3]; 0.81 (inactive) in assay [4]; 0.117 (inactive) in assay [5]; 0.353 (inactive) in [6]; 0.779 in assay [7]. The z-score in [8] is 1.57 (inactive); in [9], -0.523 (inactive); in assay [10], 1.84. In addition, the composite z-score in assay [2] was -0.0143.

For `CC(C)(C)OC(=O)CC[C@]1(C(=O)N2CCCCC2)N=C(c2ccc(OCCCO)cc2)O[C@H]1c1ccccc1`, the z-score was 0.978 (inactive) in assay [1]; 24 (active) in assay [3]; 6.24 (inactive) in [4]; 1.03 (inactive) in [5]; -0.186 (inactive) in [6]; 2.2 in assay [7]. In addition, the z-score in [8] was -1.41 (inactive); in [9] it was 1.02 (inactive); in assay [10], 0.541. Also, in assay [2], the composite z-score was -0.294.

On to `O=C(NCc1ccccc1)c1ccc(Br)cc1[N+](=O)[O-]`, for which the z-score is -1.03 (inactive) in assay [1]; -0.403 (inactive) in assay [3]; -0.0642 (inactive) in [4]; -1.3 (inactive) in [5]; 0.0836 (inactive) in [6]; -0.597 in [7]. Moreover, the figures for the z-score in assay [8], in assay [9] and in assay [10] were -0.564 (inactive), -0.281 (inactive) and -0.032, respectively. The composite z-score in assay [2] is -0.17.

For `CC(=O)Nc1ccc([C@H]2[C@H](C)CC[C@H]3C(=O)N4[C@@H](CC[C@@H](C)[C@@H]4c4ccc(NC(C)=O)cc4)C(=O)N32)cc1`, the z-score was -0.929 (inactive) in assay [1]; 1.91 (inactive) in assay [3]; 0.586 (inactive) in assay [4]; 0.699 (inactive) in assay [5]; 0.32 (inactive) in [6]; -0.164 in assay [7]. For the same molecule, the values for the z-score in [8], in assay [9] and in assay [10] were 0.0427 (inactive), 1.25 (inactive) and 0.198, respectively. Besides, the composite z-score in assay [2] was -0.045.
